Source: PubChem (National Center for Advancing Translational Sciences (NCATS))
HCMV inh: blocks human cytomegalovirus replication | HFF cells, HCMV-luciferase reporter, 72 h; stronger effect = lower value | activity change, negative = inhibition, % at 57.5 µM | actives 4.5% (n = 410,000) | AID 1259415; in the data active = activity change below about -60%; inconclusive = no clear call, values can overlap the other calls; inactive = above about -39%
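After 16 h attachment at 37C, HFF cells received test compound and HCMV-luciferase (1 PFU/cell); reporter luminescence read 72 h later, data normalized against buffer-only and known inhibitor Salinomycin.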
HCV inh: HCV inhibition; Huh7.5.1 HCVcc-Cre infection, luciferase reporter, 44 h; Potency, µM (series often up to 41.8 µM), inactives show at the top dose activity change, negative = inhibition, hits mostly inhibitors; actives 3.4% (n = 340,000); note: potency is the fitted concentration of half-maximal effect
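Seed cells (1,000/well) for 4 h; treat with compound and infect with HCVcc-Cre, moi about 0.5. Incubate 44 h, then detect luciferase activity.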
Pf growth 48h: P. falciparum growth inhibition at 48 hours (one generation); P. falciparum luciferase growth in erythrocytes, 48 h; Potency, µM (series often up to 28.7 µM), for inactives: at the top dose activity change, negative = inhibition, hits mostly inhibitors; actives 5.9% (n = 310,000); note: potency is the fitted concentration of half-maximal effect
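Here the parasites carry a stable luciferase gene and grow inside erythrocytes in Albumax-based RPMI medium with compound for one erythrocytic cycle. Activity is scored as loss of luminescent signal.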
LASV entry inh: blocks Lassa virus binding to or entry into cells; Lassa virus pseudotype entry inhibition, cell reporter; Potency, µM (series often up to 37.9 µM), inactives show top-dose activity change, negative = inhibition, usual class: inhibitors; actives 1.2% (n = 300,000); AID 540256; calls by dose curve; tested in HEK293 cells; note: potency is the fitted concentration of half-maximal effect; nearly all actives have a fitted effect of over 50% in size
Pf growth 96h: inhibits malaria parasite growth, 96 h; AID 504834; Potency, µM (doses to about 28.7 µM), for inactives: at the highest dose activity change, negative = inhibition, most hits filed as inhibitors; P. falciparum luciferase reporter growth, 96 h; actives 6.9% (n = 320,000); note: potency is the fitted concentration of half-maximal effect
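Plates of compound plus infected erythrocytes (2% hematocrit, 0.05% parasitemia final) incubate 96 hours, 37 C, 5% CO2. Detection reagent added; reduced luminescence from the parasites' luciferase reporter flags inhibition.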
Marburg entry inh: inhibitors of Marburg virus binding or cell entry | Marburg virus pseudotyped entry inhibition, cell reporter | Potency, µM (titrated, usually from 37.8 µM), without a hit: top-dose activity change, negative = inhibition, most hits filed as inhibitors | actives 1.8% (n = 300,000) | AID 540276; calls by dose curve; tested in HEK293 cells; note: potency is the fitted concentration of half-maximal effect
* hit, by the source's call; ? = inconclusive; · = not tested or not shown; [ ] = remark or other dose. Only some compounds are listed: those with a hit (about 14% of all), similar ones and a draw of the others. Unless noted, calls come from the whole dose curve; as a rule, active = well fitted inhibition curve with a large enough effect; inconclusive = small, poorly fitted or top-dose-only effect, or another doubt; inactive = no such curve, though single readings can be large or run the other way. % is set by controls: 0 for no effect and ±100 for the full control effect.

SMILES	HCMV inh	HCV inh	Pf growth 48h	LASV entry inh	Pf growth 96h	Marburg entry inh
Cc1ccc(S(=O)(=O)Nc2ccccc2CNc2ccc(Br)cn2)cc1	-4.6	?	11.7µM*	-17.4%	10.4%	?
CC(=O)c1ccc(N2CCN(C(=O)CCCn3c(=S)[nH]c4cc5c(cc4c3=O)OCO5)CC2)cc1	4.4	?	11.7µM*	?	22.5%	?
COc1ccc(NS(=O)(=O)c2cccc(C(=O)NNC(=O)COc3ccccc3)c2)cc1	8.2	2.0%	77.7%	-3.8%	30.3%	?
CC(C)(C)C1CCc2c(sc(NC(=O)C3CCCO3)c2C(N)=O)C1 (stereo not drawn)	?	?	?	17.8µM*	30.3%	?
Cc1nc2nc(SCC(=O)NCCCN3CCOCC3)nn2c(C)c1Cc1ccccc1	?	10.5%	?	·	3.29µM*	·
Cc1ccccc1NC(=O)Cc1nc(CSc2nnc(C3CCCCC3)n2N)cs1	-8.4	-4.6%	13.1µM*	-16.4%	7.38µM*	-4.7%
CCN(c1ccccc1)S(=O)(=O)c1ccc2ccccc2c1	-20.4	5.62µM*	-5.9%	8.1%	-5.8%	-24.1%
C#CCOCCOCCOCCNc1nc(N2CCN(C(=O)CCCCCCCCCCNC(=O)Cn3cc(C[C@@H](C)O)nn3)CC2)nc(N2CCN(C(=O)CCCCCCCCCCNC(=O)[C@@H](CCC(=O)O)n3cc(CCCCCN)nn3)CC2)n1	20.3	11.5%	1.04µM*	·	?	·
Cc1c(C)c2c(OCC(=O)NCc3ccncc3)cc3c(c2oc1=O)CCC(C)(C)O3	9.8	3.8%	?	·	2.94µM*	·
Cc1cccc(NC(=O)C2CCN(c3nc4ccccc4[nH]3)CC2)c1C	0.0	·	·	4.6%[46.1 µM]	·	·
O=C(Cn1nc(Cc2cccnc2)c2ccccc2c1=O)Nc1cccc(C(F)(F)F)c1	?	·	·	-15.6%[46.1 µM]	·	-5.2%[46.1 µM]
COc1ccc(C[C@H]2COC(=O)[C@@H]2Cc2ccc(OC3OC(CO)C(O)C(O)C3O)c(OC)c2)cc1OC (stereo partly drawn)	·	7.08µM*	-6.6%	-13.5%	-8.8%	-44.4%
CCN(CC(=O)NCc1cccs1)C(=O)c1ccc(NS(=O)(=O)c2cccc([N+](=O)[O-])c2)cc1	-6.6	-4.0%	-1.0%	3.7%[46.1 µM]	7.5%	?
CC(=O)N1CCOCCOCCN(C(C)=O)CCOCCOCC1	21.0	4.0%	34.7%	0.6%	19.9%	-5.2%[46.1 µM]
O=C(NC(=S)Nc1ccccc1Cl)c1cncc(Br)c1	-6.7	-5.3%	0.0%	16.9%	11.7µM*	12.0%
CC(=O)N1CCN(c2ccc(NC(=O)COc3ccc(Cl)cc3Cl)cc2)CC1	-64.3*	?	?	-17.7%	·	12.6%
Cc1c(NC(=O)c2cccc(S(=O)(=O)N3CCOCC3)c2)c(=O)n(-c2ccccc2)n1C	-19.6	14.7%	-2.7%	0.9%	8.28µM*	13.5%
COc1ccc2[nH]c(S(=O)Cc3ncc(C)c(OC)c3C)nc2c1 (stereo not drawn)	-12.6	-7.3%	·	·	5.86µM*	·
CCc1ccc(-c2nc3cc(NC(=O)c4cc5ccccc5cc4OC)ccc3o2)cc1	-17.9	·	·	24.8%[46.1 µM]	·	·
C[C@@H]1CN([C@H](C)CO)C(=O)c2cc(Br)cnc2O[C@H]1CN(C)Cc1cccnc1	5.5	·	·	·	·	·
CCCCCSc1nc2sc3c(c2c(=O)n1-c1ccc(OC)cc1)CCN(C(C)=O)C3	?	·	·	-1.0%[46.1 µM]	·	3.8%[46.1 µM]
C#CC1(O)C(OC)=CC2C(=O)C1C(c1ccccc1)C2C (stereo not drawn)	·	·	·	?	·	-3.5%[14.2 µM]
CC1CCN(C(=O)C2CCN(C(=O)c3ccc(C(C)(C)C)cc3)CC2)CC1	-5.2	24.0%	-14.0%	-7.0%	-18.3%	-21.4%[46.1 µM]
